From PubChem BioAssay (NCI)
Where “and” joins values, the source holds several entries; their conditions need not be identical. Equal entries are not always repeated. This is part of a sample that, as a whole, favours compounds with a hit. Of some 79,000 tested, about 15% had one in any assay. More than one record can exist for a structure, and the calls need not agree. Calls of active or inactive are those of the source. Cut-off read from the data, not from the text of the source: active = growth inhibition above about 70%; inactive = the rest.

Columns and labels:
[1] = NCI Yeast Anticancer Drug Screen. Data for the rad50 strain (AID 155);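 note: 0% = growth of vehicle-only cultures of the same strain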; details: S. cerevisiae rad50 strain growth inhibition, stronger effect = higher value
Summary of the method: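 Yeast carrying a defined DNA repair defect were exposed to test compounds, and growth was compared with vehicle-treated controls to give percent inhibition.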

[2] = NCI Yeast Anticancer Drug Screen. Data for the mec2-1 strain (AID 157); details: S. cerevisiae mec2-1 strain, stronger effect = higher value
Summary of the method: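 Mutant yeast (mec2-1) grown with compound; growth inhibition relative to vehicle control reported.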

[3] = NCI Yeast Anticancer Drug Screen. Data for the sgs1 mgt1 strain (AID 161);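 note: 0% = growth of cultures given vehicle only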; details: S. cerevisiae sgs1 mgt1 strain, stronger effect = higher value
Summary of the method: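 Growth of a repair-deficient yeast mutant was monitored after compound treatment and expressed as inhibition relative to vehicle-treated cultures.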

[4] = NCI Yeast Anticancer Drug Screen. Data for the cln2 rad14 strain (AID 165);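 note: 0% = growth equal to vehicle treated cultures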; details: S. cerevisiae cln2 rad14 strain, stronger effect = higher value
Summary of the method: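 Readout is yeast growth inhibition versus vehicle-treated controls, using a strain with cln2 and rad14 alterations exposed to compound.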

[5] = NCI Yeast Anticancer Drug Screen. Data for the bub3 strain (AID 167); details: S. cerevisiae bub3 mutant strain, stronger effect = higher value
Summary of the method: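 Compounds were applied to a genetically altered yeast strain carrying a cell-cycle control defect. Growth inhibition was scored against vehicle-treated controls.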

[6] = NCI Yeast Anticancer Drug Screen. Data for the mlh1 rad18 strain (AID 175); details: S. cerevisiae mlh1 rad18 strain growth inhibition, stronger effect = higher value
Summary of the method: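 Genetically defined yeast (DNA repair-deficient) exposed to compounds; growth inhibition determined relative to vehicle.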

[7] = at 5.0 µM (retest, dose inferred, filed as 0.5)
[8] = at 50.0 µM (retest, dose inferred, filed as 5.0)

Row | SMILES | growth inhibition [1, 7] | growth inhibition [1, 8] | growth inhibition ([1]; at 50.0 µM) | growth inhibition [2, 7] | growth inhibition [2, 8] | growth inhibition ([2]; at 50.0 µM) | growth inhibition [3, 7] | growth inhibition [3, 8] | growth inhibition ([3]; at 50.0 µM) | growth inhibition [4, 7] | growth inhibition [4, 8] | growth inhibition ([4]; at 50.0 µM) | growth inhibition [5, 7] | growth inhibition [5, 8] | growth inhibition ([5]; at 50.0 µM) | growth inhibition [6, 7] | growth inhibition [6, 8] | growth inhibition ([6]; at 50.0 µM)
1 | Cc1ccc(C(=O)CCl)c(C)c1 | 11% (inactive) and 16% (inactive) | 99% (active) and 94% (active) | 96.4% (active) and 87.7% (active) | 23% (inactive) and 18% (inactive) | 99% (active) and 92% (active) | 98.2% (active) and 91.6% (active) | 25% (inactive) and 11% (inactive) | 99% (active) and 55% (inactive) | 94.7% (active) and 96.1% (active) | 15% (inactive) and 17% (inactive) | 97% (active) and 83% (active) | 87.3% (active) and 71.6% (active) | 8% (inactive) and 2% (inactive) | 99% (active) and 97% (active) | 91.8% (active) and 90.2% (active) | 28% (inactive) and 7% (inactive) | 99% (active) | 97.7% (active) and 97.1% (active)
2 | O=C(C1C(c2ccccc2)N1C(c1ccccc1)c1ccccc1)C1C(c2ccccc2)N1C(c1ccccc1)c1ccccc1 (stereo unspecified) | -3% (inactive) | 50% (inactive) | 72.7% (active) | 23% (inactive) | 42% (inactive) | 54% (inactive) | -3% (inactive) | 77% (active) | 58% (inactive) | -17% (inactive) | 6% (inactive) | 24% (inactive) | -14% (inactive) | 56% (inactive) | 63.9% (inactive) | 7% (inactive) | 80% (active) | 90.2% (active)
3 | CCCCN(CCCC)CCc1ccc(OC(=O)c2ccc(N)cc2)cc1 | 27% (inactive) | 76% (active) | 82.5% (active) | 23% (inactive) | 80% (active) | 70.7% (active) | 46% (inactive) | 90% (active) | 91.2% (active) | 42% (inactive) | 73% (active) | 90.2% (active) | 50% (inactive) | 84% (active) | 79% (active) | 32% (inactive) | 78% (active) | 84.8% (active)
4 | CC1CCC2(NC1)OC1CC3C4CC=C5CC(O)CCC5(C)C4CCC3(C)C1C2C (stereo unspecified) | 78% (active) and -4% (inactive) | 98% (active) and 99% (active) | 90.8% (active) and 98.2% (active) | 56% (inactive) and 13% (inactive) | 99% (active) and 98% (active) | 93% (active) and 99.3% (active) | 92% (active) and -3% (inactive) | 99% (active) | 91.8% (active) and 99% (active) | 72% (active) and -17% (inactive) | 99% (active) and 98% (active) | 87.5% (active) and 98.5% (active) | 93% (active) and 39% (inactive) | 99% (active) | 90.2% (active) and 99.1% (active) | 77% (active) and 4% (inactive) | 98% (active) and 99% (active) | 89% (active) and 98.8% (active)
5 | CCOP(=O)(CP(=O)(OCC)OCC)OCC.[Cl][Sn]([Cl])([c]1ccccc1)[c]1ccccc1 | 11% (inactive) | 99% (active) | 98.8% (active) | -4% (inactive) | 99% (active) | 98.9% (active) | 7% (inactive) | 97% (active) | 99.1% (active) | 7% (inactive) | 96% (active) | 98.1% (active) | 19% (inactive) | 98% (active) | 97.8% (active) | 1% (inactive) | 98% (active) | 99% (active)
6 | c1cc2c(c(NC3=NCCN3)c1)CCCC2 | 12% (inactive) | 18% (inactive) | -12.2% (inactive) | 1% (inactive) | -17% (inactive) | -18.9% (inactive) | 1% (inactive) | 12% (inactive) | -7% (inactive) | -21% (inactive) | -4% (inactive) | 33.1% (inactive) | -26% (inactive) | -7% (inactive) | -9.9% (inactive) | 2% (inactive) | 13% (inactive) | 7.65% (inactive)
7 | [Cl][Hg].c1ccc([As]c2ccc(-c3ccccc3)cc2)cc1 (stereo unspecified) | 99% (active) | 90% (active) | 99% (active) | 99% (active) | 92% (active) | 99.4% (active) | 100% (active) | 93% (active) | 99.2% (active) | 99% (active) | 91% (active) | 99% (active) | 99% (active) | 92% (active) | 98.5% (active) | 100% (active) | 92% (active) | 99% (active)
8 | O=[N+]([O-])c1cc([N+](=O)[O-])c(Cl)cc1F | 99% (active) | 99% (active) | 81% (active) | 99% (active) | 99% (active) | 59.7% (inactive) | 99% (active) | 99% (active) | 78.2% (active) | 98% (active) | 99% (active) | -3.25% (inactive) | 99% (active) | 99% (active) | 87.5% (active) | 99% (active) | 99% (active) | 98.6% (active)
9 | N#CC(C#N)=Cc1ccc2c(c1)OC(Cl)O2 (stereo unspecified) | 25% (inactive) | 46% (inactive) | 59.6% (inactive) | 26% (inactive) | 27% (inactive) | 49.2% (inactive) | 15% (inactive) | 33% (inactive) | 57.5% (inactive) | 15% (inactive) | 18% (inactive) | 55.5% (inactive) | -11% (inactive) | 16% (inactive) | 55.9% (inactive) | 35% (inactive) | 35% (inactive) | 66.5% (inactive)
10 | C1CC[N-]CC1.CC(=N\O)/C(C)=N/O.CC(=N\O)/C(C)=N/O.OC1[CH-]CCCC1.[Co+2] | 22% (inactive) | 20% (inactive) | 23.9% (inactive) | 5% (inactive) | 16% (inactive) | -1.95% (inactive) | 28% (inactive) | 25% (inactive) | 13.9% (inactive) | 17% (inactive) | 28% (inactive) | 76% (active) | 13% (inactive) | 13% (inactive) | -5.4% (inactive) | 17% (inactive) | 35% (inactive) | 30.9% (inactive)
11 | COc1cc(C=Nc2cc[c]([Hg][O]C(C)=O)cc2)ccc1O | 4% (inactive) | 23% (inactive) | 99.5% (active) | -1% (inactive) | 67% (inactive) | 99.5% (active) | 2% (inactive) | 67% (inactive) | 99.4% (active) | -4% (inactive) | 22% (inactive) | 99.3% (active) | 3% (inactive) | 75% (active) | 99.3% (active) | 0% (inactive) | 56% (inactive) | 99.3% (active)
12 | CCC1CCCCN1CC(C(C)=O)C(c1ccccc1)c1c(O)c2ccccc2oc1=O (stereo unspecified) | 13% (inactive) | 13% (inactive) | 78.2% (active) | 0% (inactive) | 0% (inactive) | 64.8% (inactive) | 5% (inactive) | 5% (inactive) | 79.3% (active) | -6% (inactive) | -6% (inactive) | 72.5% (active) | 6% (inactive) | 6% (inactive) | 71.3% (active) | 7% (inactive) | 7% (inactive) | 75.3% (active)
13 | COc1ccc(CC2C(=O)NC(C)C(=O)N(C)C3C(=O)N(C)C(Cc4ccc(O)c(c4)Oc4ccc(cc4)C3O)C(=O)NC(C)C(=O)NC(C)C(=O)N2C)cc1 (stereo unspecified) | -8% (inactive) | 80% (active) | 75.9% (active) | 29% (inactive) | 69% (inactive) | 47.5% (inactive) | 12% (inactive) | 63% (inactive) | 54.3% (inactive) | 27% (inactive) | 88% (active) | 84.5% (active) | 19% (inactive) | 81% (active) | 65.4% (inactive) | 10% (inactive) | 87% (active) | 63% (inactive)
14 | COc1ccc(C(Cc2ccc(Cl)c(Cl)c2)NCCO)cc1 (stereo unspecified) | -16% (inactive) | 37% (inactive) | 75% (active) | -5% (inactive) | -1% (inactive) | 23.3% (inactive) | -35% (inactive) | 27% (inactive) | 31.1% (inactive) | -2% (inactive) | 10% (inactive) | 11.9% (inactive) | 4% (inactive) | 32% (inactive) | 59.1% (inactive) | 3% (inactive) | 48% (inactive) | 86.2% (active)
15 | O=C1CCC[N]1[Hg][N]1CCCC1=O | 44% (inactive) | 46% (inactive) | 93.2% (active) | 40% (inactive) | 51% (inactive) | 94.6% (active) | 99% (active) | 99% (active) | 94.2% (active) | 66% (inactive) | 97% (active) | 92% (active) | 99% (active) | 98% (active) | 93.8% (active) | 33% (inactive) | 51% (inactive) | 92.8% (active)
16 | CC1CCC2(OC1)OC1CC3C4CC=C5CC(OC6OC(CO)C(OC7OC(C)C(OC8OC(C)C(O)C(O)C8O)C(O)C7O)C(O)C6OC6OC(C)C(O)C(O)C6O)CCC5(C)C4CCC3(C)C1C2C (stereo unspecified) | 100% (active) | 94% (active) | 87.3% (active) | 99% (active) | 96% (active) | 81.5% (active) | 99% (active) | 95% (active) | 84% (active) | 99% (active) | 95% (active) | 86.7% (active) | 99% (active) | 95% (active) | 89.2% (active) | 98% (active) | 91% (active) | 86.5% (active)
17 | FC(F)(F)c1nc2ccc(SSc3ccc4nc(C(F)(F)F)[nH]c4c3)cc2[nH]1 | -8% (inactive) | 17% (inactive) | 96% (active) | 13% (inactive) | 20% (inactive) | 93.8% (active) | -3% (inactive) | 12% (inactive) | 96.6% (active) | 8% (inactive) | -32% (inactive) | 92.3% (active) | 1% (inactive) | 14% (inactive) | 95.5% (active) | 2% (inactive) | -6% (inactive) | 97.2% (active)
